The source of these data is the supplement of paper PMC13380429.

This assay deals with Vero E6 infected with SARS-CoV-2. The experiment in a line: inhibition of SARS-CoV-2 cytopathic effect; higher = more antiviral protection, active = above 15. Conditions: 48 h.

Structures are written as SMILES. Unmarked numbers belong to inactive results.

With `O=C1NCN(c2ccccc2)C12CCN(CCCC(c1ccc(F)cc1)c1ccc(F)cc1)CC2` [fluspirilene], the “inhibition of SARS-CoV-2 cytopathic effect” value (“inhibition” below) was 0.39% (1 nM); -2.06% (8.33 nM); -3.28% (100 nM); -5.63% (833.33 nM); 10.3% (10000 nM).

Take `CN(C)CC(c1ccc(O)cc1)C1(O)CCCCC1` (stereo not given) [desvenlafaxine]: the “inhibition” value is 1.5% (1 nM); 3.55% (8.33 nM); 4.53% (100 nM); 1.89% (833.33 nM); 0.99% (10000 nM).

For `CCN(CC)CCCC(C)Nc1ccnc2cc(Cl)ccc12` (stereo not given) [chloroquine], the “inhibition” value was -1.07% (1 nM); -2.02% (8.33 nM); 0.51% (100 nM); -0.4% (833.33 nM); -1.51% (10000 nM).

As for `CN1c2ccccc2C(NCCCCCCC(=O)O)c2ccc(Cl)cc2S1(=O)=O` (stereo not given) [tianeptine], the “inhibition” value is, setting by setting: (1 nM) 6.9%; (8.33 nM) -1.19%; (100 nM) 0.25%; (833.33 nM) 2.13%; (10000 nM) -1.2%.

As for `CC(=O)Nc1ccc(OC(C)=O)cc1` [diacetamate], the “inhibition” value was -0.51% (1 nM); 0.65% (8.33 nM); 3.04% (100 nM); 0.82% (833.33 nM); 2.03% (10000 nM).

In the case of `COCCCOc1cc(C[C@@H](C[C@H](N)[C@@H](O)C[C@H](C(=O)NCC(C)(C)C(N)=O)C(C)C)C(C)C)ccc1OC` [aliskiren-hemifumarate], the “inhibition” value (1 nM) was 0.8%; the “inhibition” value (8.33 nM) was -0.18%; the “inhibition” value (100 nM) is -1.58%; the “inhibition” value (833.33 nM) is -0.63%; the “inhibition” value (10000 nM) was -0.23%.

Take `CC(C)[C@H](NS(=O)(=O)c1ccc(-c2ccc(Br)cc2)cc1)C(=O)O`: the “inhibition” value was 0.82% (1 nM); 0.67% (8.33 nM); -0.06% (100 nM); 0.69% (833.33 nM); 1.89% (10000 nM).

Turning to `CC(Cc1ccccc1)NCCC(c1ccccc1)c1ccccc1` (stereo not given) [prenylamine], the “inhibition” value is 1.32% (1 nM); -1.92% (8.33 nM); -0.65% (100 nM); -1.29% (833.33 nM); 23.1% (active) (10000 nM).

Consider `OC(c1ccccc1)(c1ccccc1)C1CCNCC1` [azacyclonol], for which the “inhibition” value by setting is: (1 nM) -0.3%; (8.33 nM) 1.56%; (100 nM) -2.53%; (833.33 nM) -0.09%; (10000 nM) -3.58%.

On to `C=CCN1CCc2cc(O)c(O)cc2[C@H](c2ccccc2)C1`, for which the “inhibition” value by setting is: (1 nM) 1.44%; (8.33 nM) 0.58%; (100 nM) 0.35%; (833.33 nM) 0.44%; (10000 nM) -2.9%.

In the case of `C[C@H]1[C@H](NC(=O)/C(=N\OC(C)(C)C(=O)O)c2csc(N)n2)C(=O)N1S(=O)(=O)O` [aztreonam], the “inhibition” value by setting is: (1 nM) 3.78%; (8.33 nM) 20% (active); (100 nM) 1.14%; (833.33 nM) -1.55%; (10000 nM) 0.92%.

In the case of `CC(=O)OCC(=O)NCCCOc1cccc(CN2CCCCC2)c1` [roxatidine-acetate], the “inhibition” value (1 nM) was -0.88%; the “inhibition” value (8.33 nM) was 2.22%; the “inhibition” value (100 nM) was -0.37%; the “inhibition” value (833.33 nM) was 1.86%; the “inhibition” value (10000 nM) is 2.34%.

As to `NC[C@H]1O[C@H](O[C@H]2[C@H](O)[C@@H](O[C@H]3O[C@H](CO)[C@@H](O)[C@H](N)[C@H]3O)[C@H](N)C[C@@H]2N)[C@H](O)[C@@H](O)[C@@H]1O` [kanamycin], the “inhibition” value was 1.47% (1 nM); 2.23% (8.33 nM); 2.41% (100 nM); 3.53% (833.33 nM); -0.06% (10000 nM).

For `CCC[S+]([O-])c1ccc2[nH]c(NC(=O)OC)nc2c1` (stereo not given) [albendazole-oxide], the “inhibition” value by setting is: (1 nM) 3.02%; (8.33 nM) 2.02%; (100 nM) 0.87%; (833.33 nM) 1.7%; (10000 nM) 0.07%.

On to `COc1cc(N)c(Cl)cc1C(=O)CCC1CCN(CCNS(C)(=O)=O)CC1`, for which the “inhibition” value is, setting by setting: (1 nM) -0.46%; (8.33 nM) -0.03%; (100 nM) 0.79%; (833.33 nM) 0.95%; (10000 nM) -0.74%.

Take `Nc1cc(N2CCCCC2)nc(N)[n+]1[O-]` [minoxidil]: the “inhibition” value is 0.37% (1 nM); 0.28% (8.33 nM); -0.2% (100 nM); 1.1% (833.33 nM); -0.33% (10000 nM).

Take `Cc1noc(C)c1-c1cc(O)cc([C@@H](O)c2ccccc2)c1`: the “inhibition” value is -2.32% (1 nM); 1.84% (8.33 nM); -0.24% (100 nM); 1.24% (833.33 nM); -8.49% (10000 nM).

Consider `CC(C)c1nc(N(C)S(C)(=O)=O)nc(-c2ccc(F)cc2)c1/C=C/[C@@H](O)C[C@@H](O)CC(=O)O` [rosuvastatin], for which the “inhibition” value reads like this: (1 nM) -0.46%; (8.33 nM) 0.22%; (100 nM) -2.09%; (833.33 nM) -3.33%; (10000 nM) -2.75%.

For `CCN[C@H]1CN(CCCOC)S(=O)(=O)c2sc(S(N)(=O)=O)cc21` [brinzolamide], the “inhibition” value by setting is: (1 nM) 0.37%; (8.33 nM) -1.59%; (100 nM) -2.91%; (833.33 nM) -1.67%; (10000 nM) -2.11%.

With `CCC(=O)O[C@@H]1CC(=O)O[C@H](C)C/C=C/C=C/[C@H](O)[C@H](C)C[C@H](CC=O)[C@H](O[C@@H]2O[C@H](C)[C@@H](O[C@H]3C[C@@](C)(O)[C@@H](OC(=O)CC)[C@H](C)O3)[C@H](N(C)C)[C@H]2O)[C@H]1OC` [midecamycin], the “inhibition” value is, setting by setting: (1 nM) -1.27%; (8.33 nM) -3.06%; (100 nM) -2.36%; (833.33 nM) -0.5%; (10000 nM) -0.33%.

As for `COc1ccc(C(=O)c2c(C)n(CCN3CCOCC3)c3cc(I)ccc23)cc1`, the “inhibition” value is -3.57% (1 nM); -3.84% (8.33 nM); -3.42% (100 nM); -0.63% (833.33 nM); 2.05% (10000 nM).

Regarding `CC1Cc2ccccc2N1NC(=O)c1ccc(Cl)c(S(N)(=O)=O)c1` (stereo not given) [indapamide], the “inhibition” value runs as follows: (1 nM) 0.88%; (8.33 nM) 2.8%; (100 nM) 0.11%; (833.33 nM) 1.3%; (10000 nM) 1.05%.

`CCN(C)C(=O)Oc1cccc([C@H](C)N(C)C)c1` [rivastigmine]: the “inhibition” value is, setting by setting: (1 nM) -1.4%; (8.33 nM) 0.73%; (100 nM) 2.11%; (833.33 nM) -1.22%; (10000 nM) -1.56%.

As to `CO[C@@H]1[C@@H](OC(N)=O)[C@@H](O)[C@H](Oc2ccc3c(O)c(NC(=O)c4ccc(O)c(CC=C(C)C)c4)c(=O)oc3c2C)OC1(C)C` [novobiocin], the “inhibition” value (1 nM) was -2.55%; the “inhibition” value (8.33 nM) was -2.69%; the “inhibition” value (100 nM) is 2.34%; the “inhibition” value (833.33 nM) is 0.52%; the “inhibition” value (10000 nM) is 0.14%.

Turning to `O=C(C[S+]([O-])C(c1ccccc1)c1ccccc1)NO` (stereo not given) [adrafinil], the “inhibition” value (1 nM) is -1.03%; the “inhibition” value (8.33 nM) was -1.5%; the “inhibition” value (100 nM) is -3.32%; the “inhibition” value (833.33 nM) was 1.58%; the “inhibition” value (10000 nM) is -1.53%.

Consider `O=C(CCCl)NCc1ccccc1` [beclamide], for which the “inhibition” value was -5.2% (1 nM); -1.11% (8.33 nM); 0.49% (100 nM); 0.86% (833.33 nM); -1.73% (10000 nM).

For the compound `CCc1cc2cc(OC)c(OC)cc2c(Cc2ccccc2)n1` [moxaverine], the “inhibition” value (1 nM) was 3.28%; the “inhibition” value (8.33 nM) was 0.47%; the “inhibition” value (100 nM) is 0.44%; the “inhibition” value (833.33 nM) is 0.83%; the “inhibition” value (10000 nM) is 4.26%.

On to `CCO[C@@H](Cc1ccc(OCCn2c(C)ccc2-c2ccc(SC)cc2)cc1)C(=O)O` [saroglitazar], for which the “inhibition” value was 1% (1 nM); -0.85% (8.33 nM); -1.26% (100 nM); 0.64% (833.33 nM); 1.31% (10000 nM).
